Assay outcomes from PubChem.
Compounds with a hit are over-represented: about 6.5% of the library has one in this group of screens.
FMDV antiviral: antivirals against foot and mouth disease virus | 410,000 compounds, 1.2% hits | AID 1159524 | Potency, µM (highest dose often 57.9 µM), most hits filed as inhibitors | FMDV antiviral cell-based qHTS; calls by dose curve; tested in HEK293T cells; also: read-out not given here; nearly all actives have a fitted effect of over 45% in size
MARV entry inh: blocks Marburg virus binding to or entry into cells | Potency, µM (series often up to 37.8 µM), hits mostly inhibitors | Marburg virus pseudotyped entry inhibition, cell reporter | 300,000 compounds, 1.8% hits; calls by dose curve; tested in HEK293 cells
HCMV antiviral: human cytomegalovirus inhibition; HFF cells, HCMV-luciferase reporter, 72 h; active compounds read low; activity change, negative = inhibition, % at 57.5 µM; 410,000 compounds, 4.5% hits; AID 1259415; in the data active = activity change below about -60%; inconclusive = no clear call, values can overlap the other calls; inactive = above about -39%
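Two compound doses tested in HFFs infected with HCMV-luciferase, MOI 1 PFU/cell, 72 h at 37C. Lysate luminescence read with OneGlo; data normalized against buffer-only and 10uM Salinomycin inhibitor controls.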
Lassa entry inh: inhibitors of Lassa virus binding or cell entry. Lassa virus pseudotype entry inhibition, cell reporter. Potency, µM (highest dose often 37.9 µM), hits mostly inhibitors. 300,000 compounds, 1.2% hits. AID 540256; calls by dose curve; tested in HEK293 cells; also: nearly all actives have a fitted effect of over 50% in size
Vaccinia mCherry: vaccinia inhibition (mCherry reporter) | Vaccinia virus mCherry reporter infection, fluorescence | Potency, µM (titrated, usually from 36.5 µM), actives largely listed as inhibitors | 310,000 compounds, 0.63% hits; calls by dose curve; tested in A549 cells; also: nearly all actives have a fitted effect of over 35% in size
Vaccinia Venus: inhibitors of vaccinia virus (Venus reporter); Vaccinia virus Venus reporter expression, fluorescence; 330,000 compounds, 0.46% hits; AID 720580; Potency, µM (top dose mostly 36.5 µM), actives largely listed as inhibitors; calls by dose curve; tested in A549 cells; also: nearly all actives have a fitted effect of over 30% in size
Hits are given with their value.

`Cc1cc2c(cc1C)C(=O)C(Br)=C(N)C2=O` gave FMDV antiviral inactive, MARV entry inh inactive, HCMV antiviral inactive, Lassa entry inh inactive, Vaccinia mCherry inconclusive and Vaccinia Venus inactive.
Nc1nc(Nc2ccccc2)nc(NC2CCCCC2)c1[N+](=O)[O-] was read as FMDV antiviral inactive, MARV entry inh inconclusive, HCMV antiviral -78.6, Lassa entry inh inconclusive, Vaccinia mCherry inconclusive and Vaccinia Venus inconclusive.
COc1ccc2[nH]c(=O)c(CN(Cc3cccs3)C(=S)Nc3cccc(C)c3)cc2c1 was read as FMDV antiviral inactive, MARV entry inh 4.5µM, HCMV antiviral -66, Lassa entry inh inconclusive, Vaccinia mCherry inactive and Vaccinia Venus inactive.
`CCOc1ccc(CN2CCN(S(=O)(=O)c3ccc(NC(C)=O)cc3)CC2)cc1` gave FMDV antiviral inconclusive, MARV entry inh inactive, HCMV antiviral -66.7, Lassa entry inh inconclusive, Vaccinia mCherry inactive and Vaccinia Venus inactive.
Screening COc1ccc(C(=O)Nc2ccc3nc(N4CCC(C)CC4)cc(C)c3c2)cc1 returned FMDV antiviral 32µM, MARV entry inh inconclusive, HCMV antiviral inactive, Lassa entry inh inactive, Vaccinia mCherry inactive and Vaccinia Venus inactive.
`COc1ccccc1-c1ccnc(-n2ncc(C(=O)N3CCN(C4CCCC4)CC3)c2-c2ccco2)n1` gave FMDV antiviral inactive, Vaccinia mCherry inactive and Vaccinia Venus inactive.
COc1ccc(/C=C/C(=O)Nc2ccccc2)cc1OC was read as FMDV antiviral inactive, MARV entry inh inactive, HCMV antiviral inactive, Lassa entry inh inactive, Vaccinia mCherry inactive and Vaccinia Venus inactive.
COC(=O)[C@@H]1[C@@H](CO)[C@@H]2Cn3c(ccc(Br)c3=O)[C@H]1N2S(=O)(=O)c1cccc(C)c1 was read as HCMV antiviral inactive.
Screening COc1cc2[nH]c(=S)nc(NC3CCCCCC3)c2cc1OC returned FMDV antiviral inconclusive, MARV entry inh inconclusive, HCMV antiviral -74, Lassa entry inh inactive, Vaccinia mCherry inactive and Vaccinia Venus inactive.
For COc1ccc(C2=NN(C(=O)c3cccs3)C(c3ccccc3O)C2)cc1 (configuration not stated) the results were FMDV antiviral inactive, HCMV antiviral -95, Vaccinia mCherry inconclusive and Vaccinia Venus inconclusive.
O=C(CC1C[C@H](C(=O)N2CCOCC2)[C@@]2(CCC3CCCC3)c3[nH]c4ccccc4c3CCN2C1=O)NCc1cccc(C(F)(F)F)c1 (some centres not stated) was read as FMDV antiviral inactive, HCMV antiviral inactive, Vaccinia mCherry 10µM and Vaccinia Venus 10µM.
`O=C(COc1cccc(Cl)c1)NCC(c1cccs1)N1CCOCC1` (configuration not stated) gave FMDV antiviral inactive and HCMV antiviral inactive.
For Cc1ccccc1CN1[C@H](C)[C@@H](c2ccccc2)Oc2c(Cl)cccc2S1(=O)=O the results were Lassa entry inh inactive.
For Cc1ccc(NC(=O)c2cccs2)cc1NC(=O)c1ccccc1Cl the results were FMDV antiviral inactive and HCMV antiviral inactive.
`COc1cc(C)c(CC/C(C)=C/C=C/C(C)=O)c(C)c1C` gave FMDV antiviral inactive.
For O=C1[C@@H]2[C@H]3[C@H](O)[C@H](O)CC(=NOC[C@@H](O)COCc4ccco4)[C@@H]3CC[C@H]2C(=O)N1Cc1ccccc1 the results were MARV entry inh inactive.
`COc1ccc(S(=O)(=O)NCCc2sc3nc(-c4ccc(C)cc4)nn3c2C)cc1F` gave FMDV antiviral inactive, HCMV antiviral -74, Lassa entry inh inactive, Vaccinia mCherry inconclusive and Vaccinia Venus inconclusive.
For C[C@@H]1CN([C@H](C)CO)C(=O)c2c(c3ccccc3n2C)-c2ccccc2CO[C@@H]1CN(C)S(=O)(=O)c1cccs1 the results were FMDV antiviral inactive, HCMV antiviral -80.8, Vaccinia mCherry inconclusive and Vaccinia Venus inactive.
`OC[C@@H]1CN(Cc2ccc(-c3ccccc3)cc2)C[C@H](n2cnc3c(NCc4ccncc4)ncnc32)O1` gave FMDV antiviral inactive, HCMV antiviral -91.4, Vaccinia mCherry 10µM and Vaccinia Venus inconclusive.
`CC1CCc2nc(N)c(C#N)c(-c3cccnc3)c2C1` (configuration not stated) gave FMDV antiviral inconclusive, HCMV antiviral -66.1, Vaccinia mCherry inactive and Vaccinia Venus inactive.
`O=C(Nc1cccc([N+](=O)[O-])c1)c1ccc([N+](=O)[O-])o1` gave FMDV antiviral inconclusive, HCMV antiviral -86.5, Vaccinia mCherry inactive and Vaccinia Venus inconclusive.
CC1=C(c2ccc(C)c(C)c2)S(=O)(=O)N=C1N1CCN(c2cccc(C(F)(F)F)c2)CC1 was read as FMDV antiviral inactive, MARV entry inh inconclusive, HCMV antiviral inactive, Lassa entry inh inactive, Vaccinia mCherry inactive and Vaccinia Venus inactive.
For Cc1c(C(=O)N(C)Cc2ccccc2)oc2c(Cl)cccc12 the results were FMDV antiviral inactive, MARV entry inh inactive, HCMV antiviral inactive, Lassa entry inh inactive, Vaccinia mCherry inactive and Vaccinia Venus inactive.
`Cc1sc2nc(CN3CCOCC3)nc(Cl)c2c1C` gave FMDV antiviral inactive, MARV entry inh inconclusive, HCMV antiviral inactive, Lassa entry inh inactive, Vaccinia mCherry inactive and Vaccinia Venus inactive.
`CC[C@@H](C)[C@H]1O[C@]2(CC[C@@H]1C)C[C@@H]1C[C@@H](C/C=C(\C)[C@@H](O[C@H]3C[C@H](OC)[C@@H](O[C@H]4C[C@H](OC)[C@@H](O)[C@H](C)O4)[C@H](C)O3)[C@@H](C)/C=C/C=C3\CO[C@@H]4[C@H](O)C(C)=C[C@@H](C(=O)O1)[C@]34O)O2` gave MARV entry inh 6.31µM and Lassa entry inh inconclusive.
Screening CCOc1ccccc1NC(=O)C1CCN(S(=O)(=O)c2ccc3c(c2)CCCN3C(C)=O)CC1 returned FMDV antiviral inactive, HCMV antiviral inactive, Lassa entry inh inactive, Vaccinia mCherry inactive and Vaccinia Venus inactive.
For CC1=C(C(=O)Nc2cc(Cl)ccc2C)C2(CCCCC2)OC1=O the results were FMDV antiviral inactive, MARV entry inh inactive, HCMV antiviral inactive, Lassa entry inh inactive, Vaccinia mCherry inactive and Vaccinia Venus inactive.
For Cc1ccccc1N1CC(c2nc3ccccc3n2Cc2ccc(Br)cc2)CC1=O (configuration not stated) the results were FMDV antiviral inactive, MARV entry inh inactive, HCMV antiviral -77.7, Lassa entry inh inconclusive, Vaccinia mCherry inactive and Vaccinia Venus inactive.
Cc1cccc(NC(=O)CNC(=O)Cc2ccc(S(=O)(=O)N3CCOCC3)s2)c1C was read as FMDV antiviral inactive and HCMV antiviral -104.
Screening O=C(CN1C(=O)C2(SCC(=O)N2c2ccc(F)c(F)c2)c2ccccc21)NCCc1ccccc1 (configuration not stated) returned FMDV antiviral inactive, HCMV antiviral inactive, Lassa entry inh inactive, Vaccinia mCherry inactive and Vaccinia Venus inactive.
For Cc1cc(C(=O)OCC(N)=O)c(C)n1-c1ccccc1 the results were FMDV antiviral inactive, MARV entry inh inactive, HCMV antiviral inactive, Lassa entry inh inactive, Vaccinia mCherry inactive and Vaccinia Venus inactive.
`COc1cc(CN(C(=O)COc2ccccc2Cl)c2ccccn2)cc(OC)c1OC` gave FMDV antiviral inactive, MARV entry inh inactive, HCMV antiviral inactive, Lassa entry inh inactive, Vaccinia mCherry inactive and Vaccinia Venus inactive.
Screening COc1ccc(NC(=O)CC2C(=O)N(c3ccc(C)cc3)C(=O)N2Cc2ccc3c(c2)OCO3)cc1 (configuration not stated) returned FMDV antiviral inactive, MARV entry inh inactive, HCMV antiviral inactive, Lassa entry inh inconclusive, Vaccinia mCherry inactive and Vaccinia Venus inactive.
